Laboratory results published in PubChem BioAssay AID939 (National Center for Advancing Translational Sciences (NCATS), 2007).
Records with an inconclusive call do not appear. Calls of active or inactive are those of the source. Calls come from the whole dose curve; as a rule, active = well fitted activation curve with a large enough effect in the main read-out, with a control signal flat; inconclusive = small, poorly fitted or top-dose-only effect, or effect the other way, or a change in a side signal; inactive = no such curve, though single readings can be large or run the other way.

Legend:
[1] = Confirmation Concentration-Response Assay for Agonists of the Thyroid Stimulating Hormone Receptor; settings: HEK293 TSHR-CNG cells, membrane potential dye, cAMP; measured here: parental HEK293 counter-screen max; for activation: % of control where 0% means no effect
Text: (§1) NIH Chemical Genomics Center [NCGC] NIH Molecular Libraries Screening Centers Network [MLSCN] MLSCN Grant: 1 X01 MH080680-01 PI Name: Dr. Marvin Gershengorn, NIH NCGC Assay Overview: Thyroid Stimulating Hormone Receptor TSH is an alpha/beta heterodimeric glycoprotein hormone secreted from the anterior pituitary gland which belongs to the glycoprotein hormone family. The actions of TSH are mediated by a seven-transmembrane receptor, which upon TSH binding couples preferentially to the G-alpha (s) protein (Gs), resulting in activation of adenylate cyclase and increase in cyclic adenosine 3', 5' monophosphate (cAMP). The TSH receptor (THSR) is mainly expressed in thyroid follicular cells and regulates their growth and function. Recombinant TSH is used to activate TSHR in patients with thyroid cancer receiving thyroid hormone suppression therapy and to screen for residual tumor after surgery, but it is expensive and must be administered intramuscularly. An orally active small molecule TSHR agonist would serve as an invaluable research tool for studying TSHR pharmacology and physiology, and would have multiple advantages in therapeutic settings. However, no selective small molecule agonist of the TSH receptor exists, and no small molecule screen for TSHR agonists has ever been reported. This cell based assay utilized a cyclic nucleotide gated ion channel (CNG) as a biosensor for cAMP induction by potential TSHR agonists. TSHR cell line HEK 293 cells stably expressing the TSHR as well as a modified CNG were purchased from BD biosciences. Stimulation of cAMP production causes the CNG to open and subsequent membrane depolarization to occur. A fluorescent membrane potential dye (BD biosciences) was utilized to detect cAMP stimulation in TSHR cells. The cells were maintained in DMEM medium (Invitrogen) containing 10 % FBS (Hyclone), 100 units/ml Penicillin, 100 ug/ml Streptomycin (Invitrogen), and 250 ug/ml Geneticin (Invitrogen) and 1 ug/ml Puromycin (Invitrogen) at 37C in 5% CO2. HEK 293 cells expressing CNG but without TSHR (parental cells) were used in concert to control for compounds signaling through endogenous receptors and targets of HEK 293 cells.
(§2) NCGC Assay Protocol Summary: High Throughput Screening. Freshly passaged cells (TSHR or parental) were dispensed into 1536-well assay plates at 4 ul/well in DMEM containing phenol red (Invitrogen), 10% FCS (Hyclone), and 100 units/ml Penicillin, 100 ug/ml Streptomycin (Invitrogen) and incubated at 37 C with 5% CO2 for 20 to 36 hrs before the robotic screening. The screen was initiated by addition of 4 ul/well membrane potential dye containing 100 uM RO 20-1724 (Sigma Aldrich), followed by 60 min incubation at room temperature to allow for dye equilibration across the cell membrane. 23 nl/well compound or control was then added to the assay plates, which were incubated for additional 30 min before reading a Envision fluorescence plate reader (Perkin Elmer) in bottom-read mode for fluorescence intensity (emission at 590 nm). Keywords: Thyroid-stimulating hormone TSH, TSHR, TSHR agonist, quantitative high throughput screening, qHTS, HTS, probe identification, CNG, cAMP, cyclic nucleotide gated ion channel PubChem

[2] = target: Thyrotropin receptor (Homo sapiens) (UniProt P16473); assay: as above; settings: HEK293 TSHR-CNG cells, membrane potential dye, cAMP; series mostly up to 25.6 µM
Sequence of Thyrotropin receptor (Homo sapiens) (P16473 whole entry, looked up): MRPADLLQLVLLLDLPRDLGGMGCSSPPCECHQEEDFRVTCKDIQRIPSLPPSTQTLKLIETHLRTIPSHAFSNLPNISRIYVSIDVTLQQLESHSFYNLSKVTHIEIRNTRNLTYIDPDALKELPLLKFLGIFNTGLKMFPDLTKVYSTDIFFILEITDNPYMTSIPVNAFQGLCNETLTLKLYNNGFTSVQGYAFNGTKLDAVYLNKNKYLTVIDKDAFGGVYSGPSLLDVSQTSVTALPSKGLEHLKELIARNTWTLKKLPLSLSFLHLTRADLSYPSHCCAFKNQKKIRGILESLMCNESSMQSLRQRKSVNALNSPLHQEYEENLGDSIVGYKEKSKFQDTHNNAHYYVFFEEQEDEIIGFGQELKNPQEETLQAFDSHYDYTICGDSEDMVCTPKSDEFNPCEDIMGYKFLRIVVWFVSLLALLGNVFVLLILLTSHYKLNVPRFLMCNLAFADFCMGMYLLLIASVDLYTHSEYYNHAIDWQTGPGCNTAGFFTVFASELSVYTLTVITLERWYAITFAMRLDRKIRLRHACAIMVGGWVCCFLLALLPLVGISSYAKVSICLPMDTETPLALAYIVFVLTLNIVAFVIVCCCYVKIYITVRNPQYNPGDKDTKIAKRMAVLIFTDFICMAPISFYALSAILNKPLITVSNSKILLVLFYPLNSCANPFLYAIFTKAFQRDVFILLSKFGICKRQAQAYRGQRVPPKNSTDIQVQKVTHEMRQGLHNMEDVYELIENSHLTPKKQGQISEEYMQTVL
Text: as §1, §2
Potency is the fitted concentration of half-maximal effect.

SMILES	max response [1]	Potency [2]
CN(C)c1ccc(CN2CC=C(c3ccc(F)cc3)CC2)cc1	5.57%	inactive
O=c1[nH]c(=O)n(Cc2ccco2)c(O)c1C=NC1CC1	5.23%	inactive
CCC(=NCC1CCCO1)c1c(O)n(Cc2ccccc2)c(=O)[nH]c1=O (centres undefined)	5.62%	inactive
CCOC(=O)C1=C(C)OC(N)=C(C(=O)OC)C12C(=O)Nc1ccc(Br)cc12 (centres undefined)	-4.55%	inactive
O=C(Nc1nc2ccccc2n1CCN1CCCC1)c1ccc(Cl)cc1	-11%	inactive
CCn1c(C)c(C(=O)O)c2cc(OC)ccc21	6.15%	inactive
C=CCN1C(=O)C2(C(C(=O)OCC)=C(N)Oc3c2c(=O)oc2ccccc32)c2ccccc21 (centres undefined)	-4.89%	5.01 µM (active)
